{"source": "the supplement of paper PMC6555819", "data": [{"system": "VDR:RXRa (NR concentration 270 nM, RXRa partner concentration 90 nM)", "assay": "PBM binding z-score (relative to random genomic background probes); higher = stronger binding; sequences stand for … in GC…GCGATTGACAGCGTAGAATGAAGG", "experimental": "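Protein-binding microarray (Agilent 4x180K custom design, double-stranded 60-nt probes: 5' GC cap, 34-nt variable region, 24-nt constant primer region; full probe sequence given). Purified or IVT nuclear receptor:RXRα heterodimers (3:1 NR:RXRα, mostly 270:90 nM) or homodimers were incubated for 1 h in PBS with 2% milk and no ligand, then detected with Alexa488 antibodies. Fluorescence from o1-orientation probes (~5 replicates averaged) was converted to z-scores against 500 random hg19 background probes. Variable regions are seed direct-repeat (DR0–DR5) sites, all their single-nucleotide variants and half-site ablations.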", "values": [{"sequence": "GCTCGGAGGACACGGTCAGAGCTTTGTCCGTAGA", "PBM binding z-score": -0.792}, {"sequence": "TCTTGTAGATCAAAGGTTAAGTAAGCCGAAGCCT", "PBM binding z-score": 2.04}, {"sequence": "CAATCTAGGTCAAGAGGTCAAAGTCCGCTTCCCG", "PBM binding z-score": 6.23}, {"sequence": "ATCGAAAGGTCGTGAGGTGAGCATACAGAAAGGC", "PBM binding z-score": 3.19}, {"sequence": "ATACCAAGGTGATCGTTAGGTCGTTGATACTAAC", "PBM binding z-score": 0.566}, {"sequence": "TCTATCAGTTGAAGGGCAACCGACGAGTCCGTTT", "PBM binding z-score": 1.07}, {"sequence": "CCTAGCAGGCCCATCTGGGTCACTCAAGGCTTGA", "PBM binding z-score": -0.0613}, {"sequence": "CCTTACGGGTCACTTCAGGTTATAGCATCGGAGT", "PBM binding z-score": 4.22}, {"sequence": "CCTTTTAGTTGACCATAAGGGCAACCGAAGCTCG", "PBM binding z-score": 1.28}, {"sequence": "CTTAGCAGGCCAATCTGGGTCACTCAAGGCTTGA", "PBM binding z-score": 0.462}, {"sequence": "AGTCAAAGTTCATGTAGGTAACGTAAGATATGCT", "PBM binding z-score": 4.84}, {"sequence": "TAACCTAGGTCATTGGGCCAGTATAGTACGCATC", "PBM binding z-score": 2.89}, {"sequence": "AAAGACAGGTGATGAAGGTAACTCAGGCTATCAT", "PBM binding z-score": 0.521}, {"sequence": "GCTAGCAGGCCATATGGGTCACTCAATGACGGGC", "PBM binding z-score": 0.951}, {"sequence": "TCGAGTAGGTTTGGGGCATTCAGAATGGCGTCGA", "PBM binding z-score": -0.0942}, {"sequence": "CGTCCAAGGTCATCAGGTCAGTGAAAGCGACGTG", "PBM binding z-score": 5.43}, {"sequence": "ATCTCTAGGTACAGATAGTTCAGTGAATGCAAAT", "PBM binding z-score": 1.18}, {"sequence": "CGTCCGAGGTCAGAGAGGTCAGTGAATGCCGAGT", "PBM binding z-score": 7.89}, {"sequence": "GCGACTGGGCCAAAGCAGGTTACCATAAGGTTGG", "PBM binding z-score": -0.513}, {"sequence": "CCTTACGGGTCACTCCAGGTTATCGCATCGGAGT", "PBM binding z-score": 4.2}, {"sequence": "TCTCGGAGGACACGAAGGTCAGGGCTTTCCAGAG", "PBM binding z-score": 2.24}, {"sequence": "ATCTCTAGGTAAGACTCAGTTCAGCGAAGAACGC", "PBM binding z-score": 0.97}, {"sequence": "GATACAGGGTCGAGGCCAGAGTACGCGTATTGAT", "PBM binding z-score": 1.41}, {"sequence": "ACTAGCAGGCCAAGTTTAGGTCACTCAAACAAAG", "PBM binding z-score": 0.781}, {"sequence": "TCTTGTATATCAAGCAGGTTAAGAAAGCCTGAGT", "PBM binding z-score": 0.659}, {"sequence": "CAAACTAGGCCACAGAGGTCAAAGTCCGTGCGTA", "PBM binding z-score": 6.29}, {"sequence": "CAGCCTAGGTCAGGGCCAGTAAAGGAGGAACGTT", "PBM binding z-score": 0.0313}, {"sequence": "GCTAGCAGGCCATTTGGCTCACTCAATGACGGGC", "PBM binding z-score": -0.942}, {"sequence": "TCATATAGGTAATACGGGTGAAAGTCGGCATCTA", "PBM binding z-score": 1.25}, {"sequence": "TAGCCTAGGTCATTGGTCCAGTATAGTACGCATC", "PBM binding z-score": 2.55}, {"sequence": "GTACCAAGGTGAATAGGTGGTTGATGAGTAGGCG", "PBM binding z-score": -0.165}, {"sequence": "GCTACAGGGTCAAGGCCAGAGTACGCGTATTGAT", "PBM binding z-score": 4.28}, {"sequence": "TCATATAGGTAAACCGGTGAAAGTCCGTAAGTTA", "PBM binding z-score": 0.87}, {"sequence": "TTACCAAGGTGAAAGGCCGTTGATGCACGCCTTG", "PBM binding z-score": 0.0595}, {"sequence": "TAGCCTAGGTCATTGAGCCAGTATAGTACGCATC", "PBM binding z-score": 2.1}, {"sequence": "CAGACTAGGTCAAGGTCAAAGTCGGTTTGTGCCA", "PBM binding z-score": 5.15}, {"sequence": "CGAACTAGGTCAGAACCGGACAGTGAAGGATGAT", "PBM binding z-score": 0.264}, {"sequence": "TCTGCGAGGTCAACGATGGTCAGCTAATCTGCTA", "PBM binding z-score": 5.38}, {"sequence": "TCTAGCATGCCAGAGGGTCACTCAAGAGGTACGG", "PBM binding z-score": 1.46}, {"sequence": "CACACTAGGTCACGAAAGGTCAAAGTCGAATGAC", "PBM binding z-score": 7.02}]}]}
